From PubChem BioAssay (NCATS)
Where “and” joins values, the source holds several entries; their conditions need not be identical. Equal entries are not always repeated. Results filed as inconclusive are left out. Calls of active or inactive are those of the source. Unless noted, calls follow the shape of the dose curve; as a rule, active = well fitted curve in the direction sought with a large enough effect; inconclusive = small, poorly fitted or top-dose-only effect, or another doubt; inactive = no such curve, though single readings can be large; an effect the other way counts as inactive or inconclusive.

Legend:
[1] = tested on: UISO; experiment: qHTS assay to identify novel small-molecules to repurpose for Merkel cell carcinoma treatment (AID 1296009); conditions: MCC and control cell lines, CellTiter-Glo viability, 72 h; series mostly up to 46 µM; also: % is scaled to controls: 0 for no effect and ±100 for the full control effect; nearly all actives have a fitted effect of over 60% in size
In short: (§1)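 CellTiter-Glo luminescence after 72 hr compound exposure at 37 degree celsius gave cell viability. Libraries NPC and MIPE were run as 8- and 11-point dose responses; RLUs normalized to DMSO (negative) and no-cell (cytotoxicity) controls.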

[2] = tested on: WaGa; experiment: as above; conditions: MCC and control cell lines, CellTiter-Glo viability, 72 h; series mostly up to 46 µM
In short: as §1

[3] = tested on: C33A; experiment: Primary qHTS to identify gynecologic anti-cancer compounds using libraries of approved drugs and bioactive compounds (AID 1345084); conditions: Gynecologic cancer cell panel viability, ATPlite luminescence, 48 h; series mostly up to 57.5 µM; also: % is scaled to controls: 0 for no effect and ±100 for the full control effect; nearly all actives have a fitted effect of over 55% in size
In short: (§2)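 Five-point cytotoxicity, 48 h drug exposure at 37 C, 5% CO2, on cells seeded 16 h beforehand. ATP content read by ATPlite luminescence.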

[4] = tested on: CAOV3; experiment: as above; conditions: Gynecologic cancer cell panel viability, ATPlite luminescence, 48 h; series mostly up to 57.5 µM
In short: as §2

[5] = tested on: CASKI; experiment: as above; conditions: Gynecologic cancer cell panel viability, ATPlite luminescence, 48 h; series mostly up to 57.5 µM
In short: as §2

[6] = tested on: Es-2; experiment: as above; conditions: Gynecologic cancer cell panel viability, ATPlite luminescence, 48 h; series mostly up to 57.5 µM
In short: as §2

[7] = tested on: HeLa; experiment: as above; conditions: Gynecologic cancer cell panel viability, ATPlite luminescence, 48 h; series mostly up to 57.5 µM
In short: as §2

[8] = tested on: Hek293T; experiment: as above; conditions: Gynecologic cancer cell panel viability, ATPlite luminescence, 48 h, control line for the selectivity index; series mostly up to 57.5 µM
In short: as §2

[9] = tested on: JEG-3; experiment: as above; conditions: Gynecologic cancer cell panel viability, ATPlite luminescence, 48 h; series mostly up to 57.5 µM
In short: as §2

[10] = tested on: OV90; experiment: as above; conditions: Gynecologic cancer cell panel viability, ATPlite luminescence, 48 h; series mostly up to 57.5 µM
In short: as §2

[11] = tested on: PA-1; experiment: as above; conditions: Gynecologic cancer cell panel viability, ATPlite luminescence, 48 h; series mostly up to 57.5 µM
In short: as §2

[12] = tested on: Tov-21-G; experiment: as above; conditions: Gynecologic cancer cell panel viability, ATPlite luminescence, 48 h; series mostly up to 57.5 µM
In short: as §2

[13] = tested on: Tov112D; experiment: as above; conditions: Gynecologic cancer cell panel viability, ATPlite luminescence, 48 h; series mostly up to 57.5 µM
In short: as §2

[14] = Drug repurposing screens with cells derived from glioblastoma tumor samples (AID 1345199); conditions: GBM patient neurospheres viability, ATP luminescence, 48 h; also: nearly all actives have a fitted effect of over 40% in size; also: potency is read from the fitted curve at half-maximal effect; as to activity, negative = cell killing: % is scaled to controls: 0 for no effect and ±100 for the full control effect
In short: (§3)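 Primary testing used CD133+ neurospheres from four GBM patients, seven concentrations, 48 h exposure and ATP-based viability; confirmation added three slower-growing patient lines.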

[15] = tested on: SKOV3; experiment: Primary qHTS to identify gynecologic anti-cancer compounds using libraries of approved drugs and bioactive compounds (AID 1345084); conditions: Gynecologic cancer cell panel viability, ATPlite luminescence, 48 h; series mostly up to 57.5 µM; also: % is scaled to controls: 0 for no effect and ±100 for the full control effect; nearly all actives have a fitted effect of over 55% in size
In short: as §2

[16] = tested on: astro; experiment: Drug repurposing screens with cells derived from glioblastoma tumor samples (AID 1345199); conditions: viability, ATP luminescence, 48 h; series mostly up to 45.9 µM; also: nearly all actives have a fitted effect of over 40% in size; also: potency is read from the fitted curve at half-maximal effect; as to activity, negative = cell killing: % is scaled to controls: 0 for no effect and ±100 for the full control effect
In short: as §3

[17] = biological target: Nuclear receptor subfamily 1 group I member 2 (Rattus norvegicus) (UniProt Q9R1A7); experiment: qHTS assay for small molecule activators of the rat pregnane X receptor (rPXR) signaling pathway (AID 651751; call rule not given here; also: 0% is about no effect); conditions: rPXR reporter cells, luciferase (One-Glo), 24 h
[18] = qHTS assay for small molecule activators of the human pregnane X receptor (PXR) signaling pathway (AID 720659; call rule not given here; also: 0% is about no effect)
[19] = at 45.9 µM (top of the series), tumour line B
[20] = at 45.9 µM (top of the series), tumour line D
[21] = at 46 µM (top of the series), tumour line A
[22] = at 91.6 µM (top of the series), tumour line B
[23] = at 91.6 µM (top of the series), tumour line D

Sequence of Nuclear receptor subfamily 1 group I member 2 (Rattus norvegicus) (Q9R1A7 whole entry, looked up): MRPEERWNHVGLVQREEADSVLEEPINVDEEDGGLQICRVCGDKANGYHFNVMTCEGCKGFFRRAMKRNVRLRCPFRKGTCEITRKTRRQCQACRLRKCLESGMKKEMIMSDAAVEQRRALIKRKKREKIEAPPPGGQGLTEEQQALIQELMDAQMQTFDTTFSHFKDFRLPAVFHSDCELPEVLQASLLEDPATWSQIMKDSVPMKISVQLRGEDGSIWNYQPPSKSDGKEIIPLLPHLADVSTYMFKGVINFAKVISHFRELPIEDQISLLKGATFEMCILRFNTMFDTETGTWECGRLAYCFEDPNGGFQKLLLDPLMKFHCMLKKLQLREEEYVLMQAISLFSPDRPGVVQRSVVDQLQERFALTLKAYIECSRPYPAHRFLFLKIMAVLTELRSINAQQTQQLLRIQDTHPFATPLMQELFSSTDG

COc1ccc2c(c1OC)C(=O)O[C@H]2[C@@H]1c2cc3c(cc2CCN1C)OCO3
inactive: Potency [1] | Potency [2] | Potency [3] | outcome [4] | outcome [5] | Potency [6] | Potency [7] | outcome [8] | outcome [9] | Potency [10] | Potency [11] | Potency [12] | Potency [13] | activity, negative = cell killing [14, 19] 0.565% | activity, negative = cell killing [14, 20] -4.13%

CN1CCC(O)(c2ccc(F)cc2)C(C(=O)c2ccc(F)cc2)C1 (stereo unspecified)
inactive: Potency [1] | Potency [2] | Potency [3] | outcome [4] | outcome [5] | Potency [6] | Potency [7] | outcome [8] | outcome [9] | Potency [10] | Potency [11] | outcome [15] | Potency [12] | Potency [13] | Potency [16]
active: Potency ([14]; tumour line A) 12.6 µM | Potency ([14]; tumour line B) 28.2 µM

CNCC(=O)c1ccc(O)c(O)c1
inactive: Potency [1] | Potency [2] | Potency [3] | outcome [4] | outcome [5] | Potency [6] | Potency [7] | outcome [8] | outcome [9] | Potency [10] | Potency [11] | outcome [15] | Potency [12] | Potency [13] | activity, negative = cell killing [14, 19] -11.2% | activity, negative = cell killing [14, 20] -3.6% | Potency [16]

CCOC(=O)CC(SP(=S)(OC)OC)C(=O)OCC (stereo unspecified)
inactive: Potency [1] | Potency [2] | Potency [3] | outcome [4] | outcome [5] | Potency [6] | Potency [7] | outcome [8] | outcome [9] | Potency [10] | Potency [11] | outcome [15] | Potency [12] | Potency [13] | activity, negative = cell killing [14, 19] -14.8% | activity, negative = cell killing [14, 21] -27.3% | activity, negative = cell killing [14, 22] -2.57% | activity, negative = cell killing [14, 23] -14% | max response [17] -0.753% and 0.726% and 3.47% | outcome [18]

CN1C(=O)CCS(=O)(=O)C1c1ccc(Cl)cc1 (stereo unspecified)
inactive: Potency [1] | Potency [2] | Potency [3] | outcome [4] | outcome [5] | Potency [6] | Potency [7] | outcome [8] | outcome [9] | Potency [10] | Potency [11] | Potency [12] | Potency [13] | activity, negative = cell killing [14, 19] -12.1% and -22.6% | activity, negative = cell killing [14, 20] -13.6% and -16.2% | activity, negative = cell killing [14, 21] -23.1% and -4.54% | Potency [16]

COc1cc(OC)c(OC)cc1C=O
inactive: Potency [1] | Potency [2] | Potency [3] | outcome [4] | outcome [5] | Potency [6] | Potency [7] | outcome [8] | outcome [9] | Potency [10] | Potency [11] | outcome [15] | Potency [12] | Potency [13] | activity, negative = cell killing [14, 22] -6.05% | max response [17] 5.78% | outcome [18]

COP(=S)(OC)Oc1cc(Cl)c(Cl)cc1Cl
inactive: Potency [1] | Potency [2] | Potency [3] | outcome [4] | outcome [5] | Potency [6] | Potency [7] | outcome [8] | outcome [9] | Potency [10] | Potency [11] | outcome [15] | Potency [12] | Potency [13] | activity, negative = cell killing [14, 19] 10.9% and 7.75% | activity, negative = cell killing [14, 20] -10.8% and 1.81% | activity, negative = cell killing [14, 21] -24.7% and -15.3% | Potency [16] | max response [17] 1.25% | outcome [18]

CC(C)(C)NCC(O)c1ccccc1Cl (stereo unspecified)
inactive: Potency [1] | Potency [2] | Potency [3] | outcome [4] | outcome [5] | Potency [6] | Potency [7] | outcome [8] | outcome [9] | Potency [11] | outcome [15] | Potency [12] | Potency [13] | activity, negative = cell killing [14, 19] -9.73% | activity, negative = cell killing [14, 20] -4.92% | Potency [16]

CCC1(CC)C(=O)C=CNC1=O
inactive: Potency [1] | Potency [2] | Potency [3] | outcome [4] | outcome [5] | Potency [6] | Potency [7] | outcome [8] | outcome [9] | Potency [10] | Potency [11] | outcome [15] | Potency [12] | Potency [13] | activity, negative = cell killing [14, 19] -5.96% | activity, negative = cell killing [14, 20] -8.64% | activity, negative = cell killing [14, 21] -23.7% | Potency [16]

C[C@H](N)C(=O)c1ccccc1
inactive: Potency [1] | Potency [2] | Potency [3] | outcome [4] | outcome [5] | Potency [6] | outcome [8] | outcome [9] | Potency [11] | outcome [15] | Potency [12] | Potency [13] | activity, negative = cell killing [14, 19] -11.6% | activity, negative = cell killing [14, 20] -9.76% | activity, negative = cell killing ([14]; at 108 µM (top of the series), tumour line B) -16.2% | activity, negative = cell killing ([14]; at 108 µM (top of the series), tumour line D) -20.3% | Potency [16]

O=[N+]([O-])O[C@H]1CO[C@H]2[C@@H]1OC[C@H]2O[N+](=O)[O-]
inactive: Potency [1] | Potency [2] | Potency [3] | outcome [4] | outcome [5] | Potency [6] | Potency [7] | outcome [8] | outcome [9] | Potency [10] | Potency [11] | outcome [15] | Potency [12] | Potency [13] | activity, negative = cell killing [14, 19] -6.92% | activity, negative = cell killing [14, 20] 3.62% | activity, negative = cell killing [14, 21] -13.3%

CC(Cc1ccccc1)NCCn1cnc2c1c(=O)n(C)c(=O)n2C (stereo unspecified)
inactive: Potency [1] | Potency [2] | Potency [3] | outcome [4] | outcome [5] | Potency [6] | Potency [7] | outcome [8] | outcome [9] | Potency [10] | Potency [11] | outcome [15] | Potency [12] | Potency [13] | activity, negative = cell killing [14, 22] -19.2% | Potency [16]
active: Potency ([14]; tumour line A) 31.6 µM

CC(C)=CC1C(C(=O)OCN2C(=O)C3=C(CCCC3)C2=O)C1(C)C (stereo unspecified)
inactive: Potency [1] | Potency [2] | Potency [3] | outcome [5] | Potency [6] | Potency [7] | outcome [9] | Potency [10] | Potency [11] | Potency [12] | Potency [13] | activity, negative = cell killing [14, 19] -18.8% | activity, negative = cell killing [14, 20] -12.7%

CCN[C@@H](C)Cc1cccc(C(F)(F)F)c1
inactive: Potency [1] | Potency [2] | Potency [3] | outcome [5] | Potency [6] | Potency [7] | outcome [8] | outcome [9] | Potency [10] | Potency [11] | outcome [15] | Potency [12] | Potency [13] | activity, negative = cell killing [14, 22] 2.77% | activity, negative = cell killing [14, 23] -1.09%
